# Many of the other results were omitted from the sample, so the strongest signals are more common in it than they were.
# B1: Protein L(B1-B4) (Finegoldia magna), Q51912 (protein)
# chain: KEETPETPETDSEEEVTIKANLIFANGSTQTAEFKGTFEKATSEAYAYADTLKKDNGEYTVDVADKGYTLNIKFAGKEKTPEEPKEEVTIKANLIYADGKTQTAEFKGTFEEATAEAYRYADALKKDNGEYTVDVADKGYTLNIKFAGKEKTPEEPKEEVTIKANLIYADGKTQTAEFKGTFEEATAEAYRYADLLAKENGKYTVDVADKGYTLNIKFAGKEKTPEEPKEEVTIKANLIYADGKTQTAEFKGTFAEATAEAYRYADLLAKENGKYTADLEDGGYTINIRFAG
# Experiments:
# Experiment in all cases: glycan array binding signal (z-score within array); higher = stronger binding
# Settings in all cases: glycan notation: IUPAC condensed, linker removed
# [1] = target: Fuc(a1-2)Gal(b1-3)GlcNAc(b1-3)[Fuc(a1-2)Gal(b1-3)GlcNAc(b1-6)]GalNAc
# Procedure, shortened: (§1)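 Glycan array binding is given as a within-array Z-score, which can be read as non-binding when negative. The arrays, 3228 of them, came from the Consortium for Functional Glycomics database and were retained only where the protein sequence was available. Z-scores were averaged across arrays of the same protein sequence at different concentrations or buffers and across linkers.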
# [2] = target: Fuc(a1-2)Gal(b1-3)[Fuc(a1-4)]GlcNAc(b1-3)[Gal(b1-4)GlcNAc(b1-6)]Gal(b1-4)Glc
# Procedure, shortened: as §1
# [3] = target: Fuc(a1-2)Gal(b1-4)Fuc(a1-3)]GlcNAc(b1-2)Man(a1-3)[Fuc(a1-2)Gal(b1-4)[Fuc(a1-3)]GlcNAc(b1-2)Man(a1-6)]Man(b1-4)GlcNAc(b1-4)GlcNAc
# Procedure, shortened: as §1
# [4] = target: Fuc(a1-2)Gal(b1-4)[Fuc(a1-3)]GlcNAc
# Procedure, shortened: as §1
# [5] = target: Fuc(a1-2)Gal(b1-4)[Fuc(a1-3)]GlcNAc(b1-3)Gal(b1-4)[Fuc(a1-3)]GlcNAc(b1-3)Gal(b1-4)[Fuc(a1-3)]GlcNAc
# Procedure, shortened: as §1
# [6] = target: Fuc(a1-2)[Gal(a1-3)]Gal(b1-3)GlcNAc(b1-2)Man(a1-3)[Fuc(a1-2)[Gal(a1-3)]Gal(b1-3)GlcNAc(b1-2)Man(a1-6)]Man(b1-4)GlcNAc(b1-4)[Fuc(a1-6)]GlcNAc
# Procedure, shortened: as §1
# [7] = target: Fuc(a1-2)[Gal(a1-3)]Gal(b1-4)Glc
# Procedure, shortened: as §1
# [8] = target: Fuc(a1-2)[Gal(a1-3)]Gal(b1-4)GlcNAc(b1-3)GalNAc
# Procedure, shortened: as §1
# [9] = target: Fuc(a1-2)[Gal(a1-3)]Gal(b1-4)GlcNAc(b1-6)GalNAc
# Procedure, shortened: as §1
# [10] = target: Fuc(a1-2)[GalNAc(a1-3)]Gal(b1-4)GlcNAc(b1-2)Man(a1-3)[Fuc(a1-2)[GalNAc(a1-3)]Gal(b1-4)GlcNAc(b1-2)Man(a1-6)]Man(b1-4)GlcNAc(b1-4)[Fuc(a1-6)]GlcNAc
# Procedure, shortened: as §1
# [11] = target: Gal(b1-3)GlcNAc(b1-2)[Gal(b1-3)GlcNAc(b1-6)]Man(a1-6)[Gal(b1-3)GlcNAc(b1-2)Man(a1-3)]Man(b1-4)GlcNAc(b1-4)GlcNAc
# Procedure, shortened: as §1
# [12] = target: Gal(b1-3)GlcNAc(b1-3)Gal(b1-4)GlcNAc(b1-6)[Gal(b1-3)GlcNAc(b1-3)]Gal(b1-4)Glc
# Procedure, shortened: as §1
# [13] = target: Gal(b1-3)[Fuc(a1-4)]GlcNAc(b1-2)Man
# Procedure, shortened: as §1
# [14] = target: Gal(b1-4)GlcNAc(b1-2)[Gal(b1-4)GlcNAc(b1-6)]Man(a1-6)[Gal(b1-4)GlcNAc(b1-2)Man(a1-3)]Man(b1-4)GlcNAc(b1-4)[Fuc(a1-6)]GlcNAc
# Procedure, shortened: as §1
# [15] = target: Gal(b1-4)GlcNAc(b1-3)Gal(b1-4)GlcNAc(b1-2)Man(a1-3)[Gal(b1-4)GlcNAc(b1-3)Gal(b1-4)GlcNAc(b1-2)Man(a1-6)]Man(b1-4)GlcNAc(b1-4)[Fuc(a1-6)]GlcNAc
# Procedure, shortened: as §1
# [16] = target: Gal(b1-4)GlcNAc(b1-3)Gal(b1-4)GlcNAc(b1-3)Gal(b1-4)GlcNAc(b1-3)Gal(b1-4)GlcNAc(b1-2)Man(a1-3)[Gal(b1-4)GlcNAc(b1-3)Gal(b1-4)GlcNAc(b1-3)Gal(b1-4)GlcNAc(b1-3)Gal(b1-4)GlcNAc(b1-2)Man(a1-6)]Man(b1-4)GlcNAc(b1-4)GlcNAc
# Procedure, shortened: as §1
# [17] = target: Gal(b1-4)GlcNAc(b1-3)Gal(b1-4)GlcNAc(b1-3)Gal(b1-4)GlcNAc(b1-3)Gal(b1-4)GlcNAc(b1-3)Gal(b1-4)GlcNAc(b1-2)Man(a1-3)[Gal(b1-4)GlcNAc(b1-3)Gal(b1-4)GlcNAc(b1-3)Gal(b1-4)GlcNAc(b1-3)Gal(b1-4)GlcNAc(b1-3)Gal(b1-4)GlcNAc(b1-2)Man(a1-6)]Man(b1-4)GlcNAc(b1-4)GlcNAc
# Procedure, shortened: as §1
# [18] = target: Gal(b1-4)GlcNAc(b1-3)Gal(b1-4)GlcNAc(b1-3)[Gal(b1-4)GlcNAc(b1-3)Gal(b1-4)GlcNAc(b1-6)]GalNAc
# Procedure, shortened: as §1
# [19] = target: Gal3S(b1-3)GlcNAc
# Procedure, shortened: as §1
# [20] = target: Gal3S(b1-4)[Fuc(a1-3)]Glc6S
# Procedure, shortened: as §1
# [21] = target: GalNAc(b1-4)GlcNAc(b1-2)Man(a1-3)[GalNAc(b1-4)GlcNAc(b1-2)Man(a1-6)]Man(b1-4)GlcNAc(b1-4)GlcNAc
# Procedure, shortened: as §1
# [22] = target: GlcA(b1-3)GlcNAc
# Procedure, shortened: as §1
# [23] = target: GlcNAc(b1-3)Gal(b1-4)GlcNAc(b1-3)Gal(b1-4)GlcNAc(b1-2)Man(a1-3)[GlcNAc(b1-3)Gal(b1-4)GlcNAc(b1-3)Gal(b1-4)GlcNAc(b1-2)Man(a1-6)]Man(b1-4)GlcNAc(b1-4)[Fuc(a1-6)]GlcNAc
# Procedure, shortened: as §1
# [24] = target: GlcNAc(b1-3)Gal(b1-4)GlcNAc(b1-3)Gal(b1-4)GlcNAc(b1-3)Gal(b1-4)GlcNAc(b1-2)Man(a1-3)[GlcNAc(b1-3)Gal(b1-4)GlcNAc(b1-3)Gal(b1-4)GlcNAc(b1-3)Gal(b1-4)GlcNAc(b1-2)Man(a1-6)]Man(b1-4)GlcNAc(b1-4)GlcNAc
# Procedure, shortened: as §1
# [25] = target: GlcNAc6S(b1-3)Gal(b1-4)GlcNAc
# Procedure, shortened: as §1
# [26] = target: Man(a1-3)[Man(a1-6)]Man(a1-6)[Man(a1-2)Man(a1-3)]Man(b1-4)GlcNAc(b1-4)GlcNAc
# Procedure, shortened: as §1
# [27] = target: Man(a1-6)Man
# Procedure, shortened: as §1
# [28] = target: Neu5Ac(a2-3)Gal(b1-4)GlcNAc(b1-2)Man(a1-3)[Neu5Ac(a2-6)Gal(b1-4)GlcNAc(b1-2)Man(a1-6)]Man(b1-4)GlcNAc(b1-4)GlcNAc
# Procedure, shortened: as §1
# [29] = target: Neu5Ac(a2-3)Gal(b1-4)GlcNAc(b1-2)[Neu5Ac(a2-3)Gal(b1-4)GlcNAc(b1-4)]Man(a1-3)[GlcNAc(b1-4)][Neu5Ac(a2-3)Gal(b1-4)GlcNAc(b1-2)[Neu5Ac(a2-3)Gal(b1-4)GlcNAc(b1-6)]Man(a1-6)]Man(b1-4)GlcNAc(b1-4)GlcNAc
# Procedure, shortened: as §1
# [30] = target: Neu5Ac(a2-3)Gal(b1-4)GlcNAc(b1-3)Gal(b1-4)GlcNAc(b1-3)Gal(b1-4)GlcNAc
# Procedure, shortened: as §1
binder,measurement,setting,value
B1,glycan array binding signal (z-score),[1],2.77
same,glycan array binding signal (z-score),[2],-0.528
same,glycan array binding signal (z-score),[3],1.7
same,glycan array binding signal (z-score),[4],-0.142
same,glycan array binding signal (z-score),[5],0.159
same,glycan array binding signal (z-score),[6],3.09
same,glycan array binding signal (z-score),[7],0.047
same,glycan array binding signal (z-score),[8],3.09
same,glycan array binding signal (z-score),[9],-0.474
same,glycan array binding signal (z-score),[10],2.95
same,glycan array binding signal (z-score),[11],0.177
same,glycan array binding signal (z-score),[12],-0.192
same,glycan array binding signal (z-score),[13],1.5
same,glycan array binding signal (z-score),[14],2.92
same,glycan array binding signal (z-score),[15],0.486
same,glycan array binding signal (z-score),[16],2.06
same,glycan array binding signal (z-score),[17],0.528
same,glycan array binding signal (z-score),[18],4.22
same,glycan array binding signal (z-score),[19],-0.911
same,glycan array binding signal (z-score),[20],2.28
same,glycan array binding signal (z-score),[21],1.49
same,glycan array binding signal (z-score),[22],-0.785
same,glycan array binding signal (z-score),[23],3.07
same,glycan array binding signal (z-score),[24],1.06
same,glycan array binding signal (z-score),[25],-0.336
same,glycan array binding signal (z-score),[26],2.94
same,glycan array binding signal (z-score),[27],-0.159
same,glycan array binding signal (z-score),[28],-1.02
same,glycan array binding signal (z-score),[29],-0.913
same,glycan array binding signal (z-score),[30],-1.05

# Reference: the supplement of paper PMC8728848
